Results taken from PubChem BioAssay AID651603 (National Center for Advancing Translational Sciences (NCATS), 2012).
Calls of active or inactive are those of the source.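 Rule for the calls: active = inhibition of at least 50% at 50 µM, meaning an activity change of -50% or lower; inconclusive = inhibition above 30% but under 50% at 50 µM; inactive = inhibition of 30% or less at 50 µM.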

assay: qHTS Assay for Iinhibitors of HIV-1 Budding by Blocking the Interaction of PTAP/TSG101: Hit Validation in Viral Budding Asaay; conditions: HeLa pNL4-3 HIV-1 budding, supernatant RT activity, 18 h; at 50 µM (top of the series)
From the text: Stages of the HIV-1 replication cycle, specifically virus assembly and release, provide underexploited targets for the development of novel antiviral inhibitors. The late stages of HIV-1 replication are mediated by the Gag precursor protein, Pr55Gag. Expression of Pr55Gag is both necessary and sufficient for the production of virus-like particles from Gag-expressing cells. The Gag protein hijacks key host proteins involved in endocytic machinery of the host cell to promote endosomal processing and viral budding. The budding process requires a direct interaction between a […] (PTAP) motif in the p6 domain of Gag and the cellular endosomal sorting protein known as Tsg101. In this way, the Gag PTAP motif promotes the host cells to recruit viral particles to the plasma membrane where the new viral particles are released, effectively turning the host cells into viral factories. A fluorescence anisotropy assay has been developed to quantitatively measure the PTAP-Tsg101 interaction which can be used to screen for inhibitors of this interaction. In this hit validation assay the readout is the release of reverse transcriptase (RT) activity into the medium of HeLa cells transfected with the full-length HIV-1 molecular clone pNL4-3. RT release from virus-producing cells occurs upon budding of virus from the cell surface. Small molecules that block the PTAP/Tsg101 interaction will reduce RT release. HeLa cells will also be transfected with a luciferase expression vector; compounds that are cytotoxic will reduce luciferase expression. NIH Molecular Libraries Probe Production Network [MLPCN] NIH Chemical Genomics Center [NCGC] MLPCN Grant: 1 R03 MH087464-01A1 PI Name: Dr. Eric Freed, NCI
Virus producing cells were treated with 12.5, 25 & 50 uM of each compound and 18 hr after treatment virus supernatant was collected from the cells. Reverse transcriptase (RT) activity in the virus supernatant is then measured.

Activity change, negative = inhibition, active:
CN1CCc2c(sc(NC(=O)CSc3ccc(F)cc3)c2-c2nc3ccccc3s2)C1 -59.8%, O/C=c1\ccc2cccc3nc(C(F)(F)F)nc1c23 -89.5%, COc1cccc(C(=O)c2sc3nc(-c4ccccc4)cc(C(F)(F)F)c3c2N)c1 -91.8%, COc1cccc2c1C(=O)c1c(O)c3c(c(O)c1C2=O)CC(O)(C(=O)CO)CC3OC1CC(N(C)C)C(O)C(C)O1 (centres undefined) -84%
